Bioassay records as filed in PubChem BioAssay.
The list is not random: actives were taken first. Their share in the collection is about 27%.
CYP2C19 inhib: human CYP2C19 inhibition; P33261; CYP2C19 Supersomes, luciferin-H EGE luminescence, 30 min; inhibition, % at 5 µM; 96,000 tested, 21% active; AID 778;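 active = CYP2C19 inhibition above a set limit at 5 µM in the primary screen, cut at about 50% in these data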;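 also: plate controls were negative control wells for no effect and 2.5 mM tranylcypromine positive control for full effect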
CYP2C9 inhib: blocks human cytochrome P450 2C9; CYP2C9 Supersomes, luciferin-H conversion, luminescence; 96,000 tested, 20% active; inhibition, % at 5 µM;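 active = blocking of liver enzyme CYP2C9 beyond about 50% at 5 µM, limit read from the data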
Target sequence (P11712 whole entry, looked up): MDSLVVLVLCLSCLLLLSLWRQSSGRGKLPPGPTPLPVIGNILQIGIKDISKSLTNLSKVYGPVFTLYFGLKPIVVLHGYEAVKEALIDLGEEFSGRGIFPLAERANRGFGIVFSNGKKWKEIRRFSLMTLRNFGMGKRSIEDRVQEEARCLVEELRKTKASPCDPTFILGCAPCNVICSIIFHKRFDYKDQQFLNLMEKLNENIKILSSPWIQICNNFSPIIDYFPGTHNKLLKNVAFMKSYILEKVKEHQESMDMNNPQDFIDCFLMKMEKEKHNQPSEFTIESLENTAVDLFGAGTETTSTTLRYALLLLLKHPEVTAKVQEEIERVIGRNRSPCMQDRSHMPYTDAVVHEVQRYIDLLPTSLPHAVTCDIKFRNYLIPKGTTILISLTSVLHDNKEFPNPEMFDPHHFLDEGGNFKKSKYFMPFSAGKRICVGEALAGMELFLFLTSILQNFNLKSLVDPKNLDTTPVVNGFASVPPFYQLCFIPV
CYP2C19 activ: increases human CYP2C19 enzyme activity. recombinant CYP2C19, luciferin-H EGE luminescence; active compounds read high; 0 = fully inhibited enzyme, 1 = untreated enzyme. activation factor at 5 µM. 96,000 tested, under 10 active. AID 1025;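 active = activation factor of at least 2 at 5 µM in the primary screen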;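 also: 0 = wells with 2.5 mM tranylcypromine and 1 = vehicle-only wells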
sEH activator: activators of human soluble epoxide hydrolase; purified human sEH enzymatic activity, activator screen; P34913; 91,000 tested, 0.04% active; activation, % at 2 µM; AID 717; in the data active = activation above about 37%
CYP2C9 activ: activators of human CYP2C9; AID 1024; recombinant CYP2C9, luciferin-H conversion, luminescence; active compounds read high; factor 1 = untreated enzyme, 0 = blocked; 96,000 tested, 1.4% active; activation factor at 5 µM;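 active = activation factor of 2 or more for CYP2C9 at a 5 µM dose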;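 also: 0 = sulfaphenazole-blocked wells and 1 = vehicle-only wells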
sEH inhibitor: inhibitors of human soluble epoxide hydrolase; recombinant human sEH enzymatic activity assay; 91,000 tested, 0.34% active; P34913; inhibition, % at 2 µM; in the data active = inhibition above about 80%
The depositor's hits bear a star; . = no result given.

SMILES | CYP2C19 inhib | CYP2C9 inhib | CYP2C19 activ | sEH activator | CYP2C9 activ | sEH inhibitor
CCC(=O)N1CCN(c2ccc(Cl)cc2NC(=O)c2ccc(Br)o2)CC1 | . | . | . | 15 | . | -11
CCCC(=O)Nc1cnc(NC(=O)c2cccc(F)c2)cc1C | 68* | 23 | 0.3 | . | 0.8 | .
CC1(C)NC(=O)N(CC(O)COC2CCCCC2)C1=O (stereo not drawn) | 82* | 42 | 0.2 | 3 | 0.6 | -2
Cn1cc(CN2CCc3ccccc3C2)c2ccccc21 | 96* | -40 | 0 | -6 | 1.4 | 6
CCOC(=O)c1sc(NC(=O)c2cc(-c3ccccc3)nc3ccccc23)c(C#N)c1C | 5 | 49 | 1 | 3 | 0.5 | -3
O=C(Nc1ccc2nc(-c3ccccc3)[nH]c2c1)c1ccco1 | 61* | 58* | 0.4 | 8 | 0.4 | -4
CC(C)CC(NC(=O)c1ccco1)C(=O)Nc1ccc2c(c1)OCCO2 (stereo not drawn) | 18 | 14 | 0.8 | 3 | 0.9 | -1
CCc1ccc2[nH]c(=O)c(CN(CCCN3CCOCC3)C(=O)Nc3ccc(Cl)cc3)cc2c1 | 39 | 38 | 0.6 | -3 | 0.6 | 2
COc1ccc(C2Nc3ccccc3C(=O)N2O)cc1OC (stereo not drawn) | 23 | 9 | 0.8 | 14 | 0.9 | -16
CCC(=O)N(CCC1(C(C)C)CCOC(C)(C)C1)Cc1ccco1 (stereo not drawn) | 59* | 14 | 0.4 | 3 | 0.9 | -4
Cc1ccc(N(CC(=O)NCc2ccco2)C(=O)CCC(=O)Nc2ccccn2)cc1C | 96* | 30 | 0 | -6 | 0.7 | 4
C=CCn1c(CNC(=O)c2ccco2)nnc1SCC(=O)Nc1cccc(Br)c1 | 36 | 21 | 0.6 | 10 | 0.8 | -11
O=c1[nH]n(-c2cccc3cccnc23)c(=O)c2ccccc12 | 40 | -79 | 0.6 | -1 | 1.8 | 0
CCOC(=O)c1sc2nc3n(c(=O)c2c1C)CCCCC3 | 74* | 57* | 0.3 | 5 | 0.4 | -4
COc1ccc(OC)c(NS(=O)(=O)Cc2ccccc2)c1 | 94* | -36 | 0.1 | . | 1.4 | .
O=C(NCc1ccccc1)C(c1cccnc1)N(Cc1ccco1)C(=O)c1ccccn1 (stereo not drawn) | 8 | 32 | 0.9 | -7 | 0.7 | 6
COc1ccc(-n2c(N)c(C(=O)NCC3CCCO3)sc2=S)cc1 (stereo not drawn) | -10 | 8 | 1.1 | -6 | 0.9 | 8
CCOC(=O)C1CCN(Cc2nc3ccccc3c(=O)n2-c2ccc(F)cc2)CC1 | 13 | 68* | 0.9 | 4 | 0.3 | -2
CN=C(NC#N)SCC(=O)c1ccc(Cl)cc1Cl | 82* | 96* | 0.2 | 8 | 0 | -6
COc1ccccc1NC(=O)COc1ccc(Br)cc1CO | 55* | 31 | 0.4 | 17 | 0.7 | -17
O=C(CSc1nnnn1-c1ccccc1)N1CCc2ccccc21 | -6 | -9 | 1.1 | 2 | 1.1 | 3
CCN(CC)C(=O)N1CCC(NC(=O)c2ccccc2)CC1 | -2 | 2 | 1 | 7 | 1 | -6
O=C(O)c1cc(N2C(=O)C3CC=CCC3C2=O)ccc1NCc1cccnc1 (stereo not drawn) | 15 | 19 | 0.8 | 5 | 0.8 | -7
CCc1nnc(NC(=O)CN2CCN(c3ccccc3OC)CC2)s1 | -2 | -14 | 1 | . | 1.1 | .
Cc1ccccc1NC(=S)NC(NC(=O)c1ccccc1C)C(Cl)(Cl)Cl (stereo not drawn) | 3 | 0 | 1 | 20 | 1 | -23
CCOC(=O)Cc1[nH]nc2c1C(c1cccc(OC)c1OC)C(C#N)=C(N)O2 (stereo not drawn) | 47 | 41 | 0.5 | . | 0.6 | .
COc1ccccc1N1CCN(C(=O)c2ccc(Cl)c(S(=O)(=O)NCc3ccco3)c2)CC1 | 70* | 77* | 0.3 | -1 | 0.2 | 3
Cc1csc(SCCN2C(=O)c3ccccc3C2=O)n1 | 82* | 71* | 0.2 | -5 | 0.3 | 7
CN(C)c1ccc(NC(=O)c2ccc(COc3cccc(Cl)c3)o2)cc1 | 31 | 71* | 0.7 | -30 | 0.3 | 30
